From PubChem BioAssay
TDP1 cell noCPT = qHTS for Inhibitors of human tyrosyl-DNA phosphodiesterase 1 (TDP1): qHTS in cells in absence of CPT | DT40 Tdp1-/- hTDP1 cells, no CPT, ATP luminescence, 48 h | Potency, µM (titrated, usually from 46.2 µM), for the others: at the highest dose activity change, negative = growth inhibition, hits mostly inhibitors | 420,000 compounds, 15% hits | AID 686978, 2013; also: potency is read from the fitted curve at half-maximal effect; nearly all actives have a fitted effect of over 55% in size
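Seeded 400 DT40-hTDP1 cells/well (vehicle DMSO, no 20 nM CPT); pinned compounds; ≥48 hr at 37 °C; CellTiter-Glo luminescence as viability measure.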
CtBP-E1A blk = blocks the CtBP interaction with E1A; AID 651724; AlphaScreen GST-E1A/His-CtBP binding, 1536-well; stronger effect = lower value; activity change, % (test concentration not listed); 340,000 compounds, 0.49% hits; in the data active = activity change below about -65%; inconclusive = mostly about -30% to -63%
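Homogeneous bead-based format: GST-tagged E1A captured on glutathione donor beads, His-tagged CtBP on nickel acceptor beads; compounds precede bead addition by 2 h at 37 °C.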
IL-1B inflam inh = inflammasome signaling inhibition, IL-1 beta readout; THP-1 LPS/ATP IL-1B secretion, AlphaLISA, 16 h; stronger effect = lower value; activity change, % at 57.5 µM; 360,000 compounds, 4.7% hits; AID 743279; in the data active = activity change below about -50%; inconclusive = mostly about -30% to -49%
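THP-1 cells pretreated 1 hr with compounds (up to 57.5 uM final), then stimulated with LPS (250 ng/mL final) plus ATP (1.25 mM final); secreted IL-1B measured by AlphaLISA after 16 hr, decreased signal indicating inhibition.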
TDP1 cell CPT = DT40-hTDP1 cell growth loss with CPT; Potency, µM (top dose mostly 46.2 µM), for inactives: top-dose activity change, negative = growth inhibition, most hits filed as inhibitors; 420,000 compounds, 12% hits; AID 686979; chicken DT40 Tdp1-/-;hTDP1 cells + 20 nM CPT, ATP luminescence, 48 h; also: potency is read from the fitted curve at half-maximal effect; nearly all actives have a fitted effect of over 55% in size
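Chicken DT40 Tdp1-/- cells complemented with human TDP1, 400 cells/well, exposed to compounds plus 20 nM camptothecin for at least 48 h at 37 C; viability read as ATP content by CellTiter-Glo luminescence.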
TDP1 block = TDP1 (human) enzyme inhibition; Q9NUW8; Potency, µM (series often up to 130 µM), for inactives: at the top dose activity change, negative = inhibition, hits mostly inhibitors; recombinant TDP1, AlphaScreen DNA substrate cleavage; 350,000 compounds, 0.28% hits; also: potency is read from the fitted curve at half-maximal effect; nearly all actives have a fitted effect of over 40% in size
Target sequence (Q9NUW8 whole entry, looked up): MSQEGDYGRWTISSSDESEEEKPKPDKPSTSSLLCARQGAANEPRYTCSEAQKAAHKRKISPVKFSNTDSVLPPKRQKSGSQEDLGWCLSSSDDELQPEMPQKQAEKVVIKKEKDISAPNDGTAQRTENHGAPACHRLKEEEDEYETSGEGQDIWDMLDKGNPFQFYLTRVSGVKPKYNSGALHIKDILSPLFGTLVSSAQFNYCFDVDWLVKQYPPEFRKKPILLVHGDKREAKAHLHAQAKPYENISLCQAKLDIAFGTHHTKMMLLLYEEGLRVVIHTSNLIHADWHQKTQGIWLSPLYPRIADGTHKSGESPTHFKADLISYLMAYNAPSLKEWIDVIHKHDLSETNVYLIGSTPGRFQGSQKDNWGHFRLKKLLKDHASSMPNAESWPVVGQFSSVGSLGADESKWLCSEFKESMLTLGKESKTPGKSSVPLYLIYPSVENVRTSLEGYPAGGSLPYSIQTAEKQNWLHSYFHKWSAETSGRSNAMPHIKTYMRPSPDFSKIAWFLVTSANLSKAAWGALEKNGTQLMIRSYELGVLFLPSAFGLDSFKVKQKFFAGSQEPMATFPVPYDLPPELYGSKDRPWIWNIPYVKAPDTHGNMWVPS
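Here, a 5' biotin and 3' phosphotyrosine-FITC DNA oligonucleotide reports Tdp1 activity: intact substrate bridges AlphaScreen beads, while cleavage leaves a 3' phosphate and drops signal. All incubations at room temperature.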
Six1-Eya2 blk = Six1/Eya2 interaction inhibition | Q15475+O00167 | AlphaScreen GST-Six1/His-Eya2 binding, biochemical; stronger effect = lower value | activity change, % (concentration not given with the values) | 360,000 compounds, 0.56% hits; in the data active = activity change below about -65%; inconclusive = mostly about -30% to -63%
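Compounds are tested against tagged Six1 and Eya2 proteins bridged by glutathione donor and nickel acceptor beads; after a one-hour incubation at 37 °C without light, AlphaScreen emission is recorded.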
Numbers without * were called inactive; ? = inconclusive; . = not tested or not shown; ! = a repeat was not active; [ ] = dose if it differs, or a comment. Shown are actives, neighbours in structure and some others; about 18% of the full set was active somewhere. Unless noted, calls follow the shape of the dose curve; as a rule, active = well fitted curve in the direction sought with a large enough effect; inconclusive = small, poorly fitted or top-dose-only effect, or another doubt; inactive = no such curve, though single readings can be large; an effect the other way counts as inactive or inconclusive. % is scaled to controls: 0 for no effect and ±100 for the full control effect.

SMILES | TDP1 cell noCPT | CtBP-E1A blk | IL-1B inflam inh | TDP1 cell CPT | TDP1 block | Six1-Eya2 blk
CCc1nc2ccc(C)cc2c(C(=O)Oc2cccc3cccnc23)c1C | 23µM* | -4 | -6 | ? | 5% | 1
Cc1ccc(-c2nnc(SCCOc3ccccc3)o2)cc1 | -13% | . | . | -18% | -2% | .
CCn1nccc1C(=O)Nc1nc2ccccc2n1CCN1CCCCC1 | ? | -9 | ? | 35µM* | 0% | -16
Cc1ccc(-c2nnc3ccc(SCC(=O)N4CCc5ccccc54)nn23)cc1 | -9% | 0 | 27 | -18% | 1% | 11
O=C1Nc2cc(C(=O)NCCCN3CCOCC3)ccc2S/C1=C/c1ccccc1F | ? | -27 | -25 | ? | 3% | -16
N#Cc1ccc(-c2ccc(OCC(=O)NCCc3ccccc3)cc2)cc1 | 12µM* | 7 | 6 | ? | 0% | 3
COC(=O)c1c(NC(=O)COC(=O)c2ccc(C)s2)sc2c1CCCCC2 | ? | . | 7 | -15% | -5% | 4
COc1ccc(Cn2c(=O)[nH]c3cc(C(=O)N4CCN(Cc5ccccc5)CC4)ccc3c2=O)cc1 | 18µM* | -3 | -8 | 16µM* | 10% | -8
OC(COc1ccccc1)CN1CCN(Cc2ccc3c(c2)OCO3)CC1 (stereo unspecified) | -16% | 3 | 30 | 9% | 0% | 5
C=CCn1c(SCC(C)=O)nc2scc(-c3ccco3)c2c1=O | 13µM* | 3 | -5 | ? | 8%[0.0935 µM] | -5
Cc1cc(/C=C(\C#N)C(=O)Nc2ccccc2)c(C)n1-c1ccc2c(c1)OCO2 | 16µM* | 1 | ? | ? | 3% | -12
COC(=O)N/N=C(\C)c1ccc(Br)cc1 | 4% | 3 | -16 | 13% | 3% | 5
CCC(=O)Nc1ccc(-c2nc3ncccc3o2)cc1C | -4% | . | . | 1% | 6% | .
O=C(O)c1cc(-c2c[nH]c3ccccc23)nc2ccc3ccccc3c12 | -2% | -11 | 18 | 11% | 0% | 1
COc1ccc(Br)cc1S(=O)(=O)N1CCCC1 | 8.2µM* | 1 | -4 | 9.2µM* | 6% | 3
CCOc1ccc(NC(=O)CN(C)C(=O)c2ccc(N3CCCCCC3)c([N+](=O)[O-])c2)cc1OCC | 23µM* | -3 | -1 | ? | . | -26
CC(C)[C@H](NC(=O)Nc1ccc(Oc2ccccc2)cc1)C(=O)O | 13µM* | -2 | 17 | 12µM* | 6% | 15
Cc1c(Cl)ccc2sc(N3CCN(C(=O)C(C)C)CC3)nc12 | 6.5µM* | . | . | 12µM* | 3% | .
O=C(NCCN1C(=O)S/C(=C\c2ccc(Cl)cc2Cl)C1=O)C1=COCCO1 | 12µM* | ? | ? | 15µM* | 2% | -8
Cc1nc2cc(Cl)c(Cl)cc2nc1C | -23% | 4 | 39 | -23% | 5% | 2
COC(=O)CNC(=O)C1CCCN1C(=O)CNC(=O)OC(C)(C)C (stereo unspecified) | -22% | 5 | 9 | -12% | 4% | 2
O=S(=O)(c1ccccc1C(F)(F)F)N1CCC(n2cnc3ccccc32)CC1 | ? | 23 | -19 | ? | 4% | -5
Cc1ccc(OC(=O)c2ccc3nc(C)sc3c2)cc1 | -20% | 17 | 0 | -12% | 4% | 9
COc1ccc(/C=N/Nc2cc(C)nc(-n3nc(C)cc3C)n2)cc1 | 4.6µM* | -17 | -99* | 4.6µM* | 5% | -28
CCCCn1c(=S)[nH]c2ccc(N3CCOCC3)cc2c1=O | . | . | . | . | -1% | .
SMILES | TDP1 cell noCPT | CtBP-E1A blk | IL-1B inflam inh | TDP1 cell CPT | TDP1 block | Six1-Eya2 blk
CCOC(=O)C1(C)CCCCCN1C(=O)/C=C/c1ccccc1 (stereo unspecified) | 16µM* | 0 | 21 | 16µM* | . | 0
CCOC(=O)c1c(NC(=O)CCNCc2ccco2)sc2c1CCC2 | ? | -12 | -69* | ? | 2% | -16
O=C1/C(=C\c2ccccc2)CCC/C1=C/c1ccccc1 | 18µM* | 6 | -25 | 21µM* | . | -2
CCc1sc(C(C2C(=O)CC(C)(C)CC2=O)C2C(=O)CC(C)(C)CC2=O)cc1[N+](=O)[O-] | 5.2µM* | 0 | -248* | 4.1µM* | 0% | -1
O=C(Nc1ccc(C(F)(F)F)cc1)c1cnc(N2CCN(c3ccccn3)CC2)c2ccccc12 | ? | -14 | 39 | 21µM* | -1% | 3
Cc1cccc(N/C(=N\S(=O)(=O)c2ccccc2)C(F)(F)F)c1 | -2% | 0 | 14 | -24% | -7% | 6
Cc1cccc(-n2cc(CNCCN3CCOC3=O)c(-c3cccc(F)c3)n2)c1 | 21µM* | -7 | -57* | ? | 3% | -3
Cc1ccc(CN(C(=O)CNC(=O)c2cccs2)C(C(=O)NCC2CCCO2)c2ccccc2)cc1 (stereo unspecified) | ? | 11 | -7 | ? | 0% | 6
COC(=O)[C@@]1(Cc2ccc(F)cc2)[C@H]2c3cc(C(=O)N(C)C)n(CCCNc4ccc(C(F)(F)F)cc4Cl)c3C[C@H]2CN1C(=O)c1ccccc1 | . | . | . | . | 12% | .
Cc1cccc(C)c1OCCNC(=O)C(=O)NCc1ccco1 | 2.3µM* | -11 | 47 | 1.8µM* | 6% | -13
COc1ccc(-c2cc(NC=O)c3ncc(-c4ccc(OC)c(OC)c4)n3c2)cc1OC | 4.1µM* | -30 | -62* | 5.2µM* | . | ?
CCCCOc1ccc(C(=O)N/C(=C/c2cccc([N+](=O)[O-])c2)C(=O)O)cc1 | -26% | -26 | -62* | -7% | 2% | -17
Cc1ccc(S(=O)(=O)NNc2nnc(C)c(=O)[nH]2)cc1 | -13% | -5 | 6 | 6% | 2% | -8
